NALP1 yeast inh: NALP1 inflammasome inhibitors in reconstituted yeast, colorimetric, S. cerevisiae, triplicate retest. S. cerevisiae NALP1/ASC/caspase-1 growth, X-gal OD620, 72 h. inhibition, % at 10 µM. 280,000 compounds, 0.61% hits; in the data active = inhibition mostly above about 24%, no sharp cut-off; inactive = mostly below about 32%
tim23-1 inh: growth inhibitors of tim23-1 mutant yeast, primary screen, luminescence, uHTS; S. cerevisiae tim23-1 growth, BacTiter-Glo luminescence, 24 h; 330,000 compounds, 1.3% hits; inhibition, % at 20 µM;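 active = growth inhibition of the mutant yeast at or above 50%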;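 also: temperature-sensitive mutant grown at 25 °C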
NALP3 yeast inh: NALP3 inflammasome inhibitors in reconstituted yeast, primary screen, luminescence, uHTS; Yeast reconstituted NLRP3/ASC/caspase-1, beta-gal luminescence, 24 h; inhibition, % at 10 µM; 330,000 compounds, 0.39% hits;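 active = inhibition of 50% or more; inactive = inhibition below 50%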
SKKanGAS inh: S. pyogenes SKKanGAS growth inhibitors in kanamycin, primary screen, streptokinase expression inhibitor project, SKKanGAS strain, BacTiter-Glo luminescence; AID 1662, 2009; 300,000 compounds, 1.3% hits; inhibition, % at 7.5 µM; 6 h;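 active = mean replicate score, as percent of positive control median, at least 50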;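 also: strain carries kanamycin resistance gene driven by streptokinase promoter and grows in 40 µg/ml kanamycin; loss of luminescence reflects streptokinase promoter inhibition or plain growth inhibition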
tim10-1 inh: growth inhibitors of tim10-1 mutant yeast, primary screen, luminescence, uHTS. inhibition, % at 20 µM. AID 463190, 2010. S. cerevisiae tim10-1 ts strain growth, BacTiter-Glo, 24 h. 330,000 compounds, 2.2% hits;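 active = inhibition of at least 40%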;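 also: mutant grown at 25 °C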
TIM10 inh: growth inhibitors of isogenic TIM10 control yeast, primary screen, counter-screen for tim10-1 yeast inhibitor project, luminescence, uHTS | S. cerevisiae TIM10 strain growth, BacTiter-Glo luminescence, 24 h | inhibition, % at 10 µM | 330,000 compounds, 1.4% hits | AID 463195, 2010;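 active = inhibition of 40% or more at the single tested concentration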;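 also: wild-type TIM10 isogenic control strain grown at permissive 25 °C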
tim10-1 conf: growth inhibitors of tim10-1 mutant yeast, confirmation, single concentration, luminescence, S. cerevisiae. shares compounds with tim10-1 inh. S. cerevisiae tim10-1 ts strain growth, BacTiter-Glo, 24 h. inhibition, % at 20 µM. 7,400 compounds, 56% hits. AID 463213, 2010;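 active = inhibition of yeast growth at or above a set limit in either of two repeat tests at 20 µM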;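 also: tim10-1 mutant grown at permissive 25 °C to find synthetic lethal compounds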
Each line names hits and unclear results; the compound was inactive in the other large screens (follow-up assays come after a bar, where shown). Only some compounds are listed: those with a hit (about 4.9% of all), similar ones and a draw of the others.

CCCCS/C(=C(/C#N)C(N)=O)c1cc2c([nH]1)CCCC2	tim10-1 inh 45 | tim10-1 conf 38
CC(C)CC1Nc2ncnc(N3CCOCC3)c2N(Cc2ccc(Br)cc2)C1=O (stereo not given)	none (no result: NALP1 yeast inh)
CCOc1ccccc1OCC(=O)Nc1nc2ccccc2[nH]1	none
COc1ccc(N2CCN(C(=O)c3ccc(NC(=O)C4=CSCCO4)cc3)CC2)cc1	tim10-1 inh 43 | tim10-1 conf 29
C=C(C)C1CC=C(C)/C(=N/NC(=O)CNc2ccc(OCC)cc2)C1 (stereo not given)	tim10-1 inh 42.3 | tim10-1 conf inactive
CC(C)CC1Nc2ncnc(N3CCCCC3)c2N(Cc2ccc(Br)cc2)C1=O (stereo not given)	tim10-1 inh 41 (no result: NALP1 yeast inh) | tim10-1 conf 32
Cc1ccc(C(=O)OCC(=O)NNC(=O)COc2ccc(Cl)cc2)c(O)c1	none (no result: NALP1 yeast inh)
CCOC(=O)c1cc(C)n(-c2ccc(OC)c(OC)c2)c1C	tim10-1 inh 47.1 | tim10-1 conf inactive
COc1ccc(N=c2scc(-c3ccc(OC)cc3)n2CCO)cc1	tim10-1 inh 41 | tim10-1 conf inactive
COc1ccc(CCC(=O)OCC(=O)NC(=O)c2ccc(Cl)cc2)cc1	none (no result: NALP1 yeast inh, SKKanGAS inh)
COc1ccc(CCNC(=O)CSc2nnc(CNC(=O)c3c(F)cccc3Cl)o2)cc1OC	none
CN1CCN(Cc2cc(COCc3ccccc3)c3cccnc3c2O)CC1	tim10-1 inh 47 | tim10-1 conf inactive
CCN(CC)CC(=O)c1c(N)n(Cc2ccccc2)c(=O)n(C)c1=O	none
O=C(Nc1ccc(NC(=O)c2ccccc2F)cn1)c1ccco1	none
COc1cccc(/C=C2\CCC(C3CCCC3)C2=O)c1OC (stereo not given)	none
CCOc1ccc(OCC)c(NC(=O)CN2CCN(CC(=O)NC(C)C)CC2)c1	none
N#C/C(=C/c1ccc(O)c([N+](=O)[O-])c1)C(=O)Nc1ccccc1	tim10-1 inh 40 | tim10-1 conf inactive
CCc1ccc(CNC(=O)c2ccc(NC(=O)C3=CSCCO3)cc2)cc1	tim10-1 inh 44 | tim10-1 conf inactive
COc1ccc(S(=O)(=O)N2CCN(C(=O)COc3ccccc3)CC2)cc1	none
O=C1c2ccccc2S(=O)(=O)c2cc(C(=O)N3CCN(c4ccc(Cl)cn4)CC3)ccc21	tim10-1 inh 44 (no result: NALP1 yeast inh) | tim10-1 conf 42
Cc1[nH]c2ccc(F)cc2c1CCN(Cc1ccncc1)C(=S)Nc1ccc(F)cc1	tim10-1 inh 42 | tim10-1 conf inactive
O=C(Nc1ccc(-c2cn3ccccc3n2)cc1)c1ccc(Cl)cc1	none
Cc1cnc(C(=O)OCC(=O)N2CCC(C)CC2)cn1	none (no result: NALP1 yeast inh, SKKanGAS inh)
COc1ccc(-c2noc(CCC(=O)NC3CCCCC3)n2)cc1	none
N#Cc1c(-c2cccs2)cc(-c2cccnc2)nc1N	tim10-1 inh 43 | tim10-1 conf inactive
Brc1ccc(C2Nc3cccc4cccc(c34)N2)o1	tim10-1 inh 42 | tim10-1 conf 29
CC1(C)c2[nH]c3ccccc3c2C[C@@H]2C(=O)N(Cc3ccc(F)cc3)C(=O)N21	tim10-1 inh 44.6 (no result: NALP1 yeast inh) | tim10-1 conf inactive
CCC1(CC)Cc2ccccc2-c2nc(NCCO)[nH]c(=O)c21	none
COc1ccc([N+](=O)[O-])cc1NC(=S)Nc1ccccc1	none
FC(F)(F)c1nnc(-c2ccccc2)nc1Oc1ccc(Cl)cc1Cl	tim10-1 inh 51 | tim10-1 conf 47
COc1ccc(-c2cc(C(=O)NCCN3CCOCC3)no2)cc1OC	none
COc1cc2c(cc1NC(=O)CN1CCN(S(=O)(=O)c3ccc(C)cc3)CC1)oc1ccccc12	none

Screening data from PubChem BioAssay.
